Bead autofluor: counter-screen for toxin protease inhibitors: compound fluorescence; compound autofluorescence counterscreen, microsphere flow cytometry; active compounds read high; fluorescence intensity (concentration not given with the values); 360,000 compounds, 3.1% hits; in the data active = fluorescence intensity above about 16000; inconclusive = no clear call, values can overlap the other calls
BoNT-F LC inh: BoNT/F light chain protease inhibitors, primary screen, biochemical, flow cytometry, MLPCN library | 360,000 compounds, 0.22% hits | AID 588497, 2011 | Botulinum neurotoxin type F light chain protease (Clostridium botulinum) | inhibition, % at 10 µM | Multiplex microsphere protease cleavage assay; in the data active = inhibition above about 35%, passing the limit was not always enough; inconclusive = no clear call, values can overlap the other calls; also: plate controls were buffer without enzyme for full effect and enzyme alone for no effect
BoNT A protease: BoNT/A light chain protease inhibitors, primary screen, biochemical, flow cytometry, MLPCN library. Botulinum neurotoxin type A light chain protease (Clostridium botulinum A str. ATCC 3502). multiplex microsphere protease substrate cleavage. inhibition, % at 10 µM. 360,000 compounds, 0.17% hits; also: plate controls were buffer without enzyme for full effect and enzyme alone for no effect
MazEF act: activators of E. coli MazEF toxin-antitoxin RNase, primary screen, biochemical, fluorescence, uHTS; activation, % at 20 µM; Endoribonuclease toxin MazF (Escherichia coli (strain K12)), P0AE70; 350,000 compounds, 0.32% hits; FAM/BHQ RNA-DNA oligo cleavage fluorescence, 5 h; in the data active = activation above about 50%
Anthrax LF prot: Bacillus anthracis LF protease inhibitors, primary screen, biochemical, multiplex microsphere, MLPCN library; Lethal factor (Bacillus anthracis), P15917; multiplex microsphere protease cleavage assay; inhibition, % at 10 µM; 360,000 compounds, 0.12% hits; AID 588501, 2011; also: plate controls were buffer without enzyme for full effect and enzyme alone for no effect
Numbers without * were called inactive; ? = inconclusive; · = no result shown. In the library only some 3.6% were active in any assay of this set; here they are far more common. Rule as the data show it, unless noted: active = inhibition above about 30%; inconclusive = no clear call, values can overlap the other calls; inactive = below that.

SMILES	Bead autofluor	BoNT-F LC inh	BoNT A protease	MazEF act	Anthrax LF prot
CCCNS(=O)(=O)c1ccc(OCC(=O)OC)cc1	24397*	-3	-1	7	1
Nc1ccc2c(c1)C(=O)C(=O)c1ccccc1-2	2145	2	-1	0	-9
Cc1ccc(-c2nnc(CSc3nnc(C)s3)o2)cc1	22331*	2	1	6	-2
CCOC(=O)Cn1c(-c2ccc(Cl)nc2)nc2ccccc21	22764*	-1	-1	-4	2
O=c1c2ccccc2nc(-c2ccccc2)n1CCCN1CCOCC1	16595*	-5	-2	2	-3
Cc1ccc(CNC(=O)CN2C(=O)COc3ccc(C)cc32)cc1	19416*	1	1	9	-4
Cc1ccc(CCC(=O)Nc2ccc(CC(=O)O)cc2)o1	3854	20	2	6	9
O=c1[nH]c2ccccc2nc1NCCN1CCOCC1	2704	-4	0	1	-4
O=C(NCCCN1CCOCC1)c1ccc(S(=O)(=O)N2CCOCC2)cc1	8243	4	0	-6	1
O=C(Nc1ccc(F)cc1)c1sccc1SCc1cccc(C(F)(F)F)c1	26797*	-14	?	-1	-4
CCCCNC(=O)c1ccc(CS(=O)(=O)c2cccc(C(F)(F)F)c2)o1	21163*	1	2	-2	1
CCC(C)(C)C1CCC2(CC1)NC(=O)N(CC(=O)NCCc1c[nH]c3ccccc13)C2=O (configuration not stated)	3742	-6	0	0	-3
COc1ccc(-c2noc(C3CCCN(S(=O)(=O)c4cccc(Cl)c4C)C3)n2)cc1OC (configuration not stated)	17219*	-4	-2	-4	0
COCCn1c(=S)[nH]c2cc(C(=O)N3CCC(C(N)=O)(N4CCCCC4)CC3)ccc2c1=O	22116*	3	3	-3	-7
NC(=O)C1CCCN(C(=O)c2ccc(Cl)c(S(=O)(=O)N3CCc4ccccc43)c2)C1 (configuration not stated)	?	5	7	7	-1
CC(=O)C(Sc1nc(N(C)C)nc(N(C)C)n1)C(=O)Nc1ccccc1 (configuration not stated)	4768	-5	0	-2	-2
Cc1ccc(/C=C(\NC(=O)c2ccccc2)C(=O)N2CCCCC2)cc1	4428	-7	-2	8	-5
Cn1c(SCc2ccc(Cl)cc2)nc(C(F)(F)F)cc1=O	20153*	-6	-2	-3	-4
CCn1c(SCC(=O)N2CCCCCC2)nc2ccccc2c1=O	2937	-12	-1	-29	-4
Cc1ccc(S(=O)(=O)NCCCCCC(=O)N(C)C)cc1	19200*	2	1	9	-3
COc1ccc(CC(=O)NC2CCN(CC(=O)Nc3ccc4c(c3)OCCO4)CC2)cc1OC	23401*	-4	-1	-1	-4
O=S(=O)(Nc1ccc2c(c1)nc1n2CCOC1)c1ccc(Cl)cc1	22037*	2	1	4	2
COc1ccccc1-c1csc(C(O)c2ccccc2)n1 (configuration not stated)	3600	-2	0	·	0
O=C(CN1CCN(Cc2ccccc2)CC1)NCC1COc2ccccc2O1 (configuration not stated)	23257*	-3	-1	0	-2
COC(=O)c1ccccc1NS(=O)(=O)c1ccc(NC(C)=O)cc1	4670	-2	-1	-8	-2
SMILES	Bead autofluor	BoNT-F LC inh	BoNT A protease	MazEF act	Anthrax LF prot
COc1cccc(NC(=O)CN2CCN(CC(=O)Nc3ccc(F)cc3)CC2)c1	3930	0	-1	-6	-6
CCN(C(=O)COC(=O)c1[nH]c(C)c(C(C)=O)c1C)c1c(N)n(Cc2ccccc2)c(=O)[nH]c1=O	3034	-7	0	-7	-8
CC(O)(c1ccccc1)c1nc(-c2ccc(S(C)(=O)=O)cc2)cs1 (configuration not stated)	3345	-1	0	·	-2
COCCCN(C(C)=O)c1nc(-c2ccccc2)cs1	21845*	0	?	3	-2
COc1ccccc1NC(=O)/C=C/c1cc([N+](=O)[O-])ccc1OC(F)F	6184	-8	0	22	3
CC1(C(=O)O)CCCN(C(=O)c2cc3ccccc3s2)C1 (configuration not stated)	3792	-1	0	·	-8
CCc1cc(C(=O)OC)c(NC(=O)CCC(=O)O)s1	21823*	0	1	-2	1
CN(C)c1ccc(CN(C(=O)C2COc3ccccc3O2)C2CCS(=O)(=O)C2)cc1 (configuration not stated)	19479*	0	0	-4	-4
CC[n+]1c(/C=C/C=C/N(C(C)=O)c2ccccc2)sc2cc(OC)ccc21	·	·	·	506*	·
Cn1c(=O)c2c(nc(CN3CCN(C(c4ccccc4)c4ccccc4)CC3)n2CC(N)=O)n(C)c1=O	21667*	1	2	-4	2
CCCC(=O)Nc1ccc(Oc2ccc(NC(=O)CCC)cc2)cc1	19816*	-2	?	-1	0
CC(CC(=O)Nc1ccc2c(c1)c(=O)n(C)n2-c1cccs1)c1ccccc1 (configuration not stated)	3927	-1	0	·	0
CCCCOC(=O)CCN1C(=O)/C(=C2\SC(=S)N(CCC(=O)OCCCC)C2=O)SC1=S	2108	-1	30*	8	15
O=S(=O)(c1ccc2c(c1)OCCO2)N1CCCN(S(=O)(=O)c2c(F)cccc2F)CC1	3702	-6	0	7	3
O=C(OCc1nc2ccccc2s1)c1ccc(Br)s1	23134*	-3	-1	-14	2
O=C(Cn1cnc2c(cnn2-c2ccccc2Cl)c1=O)N1CCc2ccccc21	21755*	6	3	6	-1
CCOC(=O)c1cc(C(=O)NCc2ccc(Cl)cc2Cl)nn1C	2345	-2	0	-4	-2
CC(OC(=O)CCC(=O)c1cccs1)C(=O)NC1CCCCC1C (configuration not stated)	5227	-16	-9	-13	-3
Cc1nc(C(F)(F)F)ccc1C(=O)N1CCC1(C)C(=O)NCc1ccc(Cl)cc1 (configuration not stated)	3931	0	-1	·	-3
COc1cccc(-c2nc(CS(=O)(=O)CC(=O)NCCC(C)C)c(C)o2)c1	6128	-2	0	-11	-7
CCCCn1nnnc1SCC(=O)NC1CCCCC1	3804	4	-1	5	-7
COc1ccccc1C1C(C#N)=C(N)Oc2cc(C)n(Cc3ccccn3)c(=O)c21 (configuration not stated)	?	?	?	-7	-14
Clc1ccc(-n2c(SC/C=C/c3ccccc3)nnc2-c2cccnc2)cc1	9553	10	1	-6	-1
Cc1ccc(NC(=O)CSc2nc(=O)n(CCCN3CCOCC3)c3c2CCCC3)cc1	4447	-3	0	1	0

Screening results: PubChem BioAssay, several laboratories
